Calls of active or inactive are those of the source.

The text below walks through data of PubChem BioAssay.

A short description of experiment [1]: small molecules captured by biotinylated probe aFSTL3 – biochemical, small-molecule microarray, fluorescence 635/667, stem cell growth factor project, primary screen (AID 1064).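 Further: measures binding of the biotinylated anti-FSTL3 antibody to printed compounds.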 To be noted: higher = more signal.
A short description of experiment [2]: binders from COS7 lysate, DM2A8 probe, primary screen, torsin A project, cell lysate, small-molecule microarray, fluorescence 635/667 (AID 1065). The note with it: higher = more signal, COS7 lysate expressing mutant human TOR1A.
Experiment [3] in a line: small molecules captured by biotinylated probe aFGF2 – biochemical, small-molecule microarray, fluorescence 635/667, stem cell growth factor project, primary screen (AID 1067).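 Further: measures binding of biotinylated aFGF2 protein to printed compounds on slides; z-score merges feature fluorescence and signal-to-noise across triplicate slides.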 The note with it: higher = more signal.
Experiment [4] is described as follows: small molecules captured by biotinylated probe aFGF10 – biochemical, small-molecule microarray, fluorescence 635/667, stem cell growth factor project, primary screen (AID 1071).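 Further: score merges 667 nm spot intensity and signal to noise from triplicate slides.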 The note with it: higher = more signal.
The target of experiment [5] is Neurogenic locus notch homolog protein 2 (Homo sapiens) (UniProt Q04721). In words: small molecules binding Notch2 protein – biochemical, small-molecule microarray, 635 nm fluorescence, stem cell growth factors, primary screen (AID 1073). To be noted: higher = more signal.
The target of experiment [6] is Pro-neuregulin-1, membrane-bound isoform (Homo sapiens) (UniProt Q02297). In words: small molecules binding neuregulin-1 protein – biochemical, small-molecule microarray, fluorescence 635/667, psychiatric disease protein project, primary screen (AID 1075).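 Further: score combines 667 nm spot fluorescence with signal to noise.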 To be noted: NRG1 binding, 635 nm fluorescence, higher = more signal.
Experiment [7] relates to Neuregulin-1 EGF-like domain. In words: small molecules binding NRG1 EGF domain – biochemical, small-molecule microarray, 635 nm fluorescence, primary screen (AID 1081).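 Further: binding of the protein to compounds printed on small-molecule microarray slides.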 To be noted: higher = more signal.
The nature of experiment [8]: FRG1 expression reporter modulators in myotubes – cell-based, C2C12 myotubes, firefly/Renilla luciferase, luminescence, FRG1 inhibition for FSHD, primary screen (AID 1084). To be noted: FRG1 promoter luciferase, higher = more signal, called active from +8 up or from −8 down.
Experiment [9] is described as follows: small molecules captured by biotinylated probe aFST – biochemical, small-molecule microarray, fluorescence 635/667, stem cell growth factor project, primary screen (AID 1086).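 Further: score merges 667 nm fluorescence with signal-to-noise of each printed compound spot.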 The note with it: higher = more signal.
The nature of experiment [10]: binders of probe aHhip on microarray, primary screen, stem cell growth factor project, biochemical, small-molecule microarray, fluorescence 635/667 (AID 1087).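 Further: score merges spot fluorescence at 667nm with spot signal to noise ratio.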 The note with it: higher = more signal.
Experiment [11] has as its system PRMT1 (protein arginine N-methyltransferase 1). In words: small molecules binding arginine methyltransferase PRMT1 – biochemical, small-molecule microarray, 635 nm fluorescence, primary screen (AID 1088).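 Further: binding of Prmt1 protein to compounds spotted on small-molecule microarray slides.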 The note with it: higher = more signal.
Experiment [12] is described as follows: growth effects on S. cerevisiae YJM789 – YJM789 clinical isolate, OD600, 24 h, basal, primary screen (AID 1089).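 Further: growth of clinical yeast isolate S. cerevisiae YJM 789 seeded 1000 cells per well; test concentration not given here.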 To be noted: higher = more signal, called active from +8 up or from −8 down.
Experiment [13] in a line: S. pombe growth modifiers, basal conditions – strain 972, OD600, 24 h, no modulator, primary screen (AID 1090).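 Further: basal condition with compound alone and no growth modifier present; test concentration not given here.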 The note with it: S. pombe 972 growth, higher = more signal, called active from +8 up or from −8 down.
Experiment [14] in a line: budding yeast growth modifiers under rapamycin – strain BY4716, OD600, 96 h, primary screen (AID 1091). Further: test concentration not given here. The note with it: S. cerevisiae BY4716 + rapamycin, higher = more signal, called active from +8 up or from −8 down.
For experiment [15], the target named is Torsin-1A-interacting protein 2 (Homo sapiens) (UniProt Q8NFQ8). In words: small molecules binding lysate-expressed LULL1 – cell lysate, human LULL1 lysate, 635/667 nm fluorescence, primary screen (AID 1092).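 Further: probe is lysate of COS7 cells overexpressing human LULL1; score merges per-feature 667 nm fluorescence with signal-to-noise.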 The note with it: small-molecule microarray, hLULL1 lysate binding, 635 nm fluorescence; higher = more signal.
A short description of experiment [16]: optical density change of DRC41 E. coli – strain DRC41, OD650, 24 h, E. coli filamentation project, primary screen (AID 1093).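 Further: MC1000 strain lacking acrAB efflux and sulA so SOS filamentation is blocked; test concentration not given here.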 The note with it: E. coli DRC41 growth, higher = more signal, called active from +8 up or from −8 down.
A short description of experiment [17]: probe aLefty2 binding to arrayed compounds – biochemical, biotinylated probe, 635/667 nm fluorescence, primary screen (AID 1094).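 Further: score merges spot fluorescence near 667 nm with spot signal-to-noise ratio.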 To be noted: small-molecule microarray, higher = more signal.
Experiment [18] has as its system Noggin (protein binding on small-molecule microarray). In words: small molecules binding Noggin protein – biochemical, 635/667 nm fluorescence, primary screen (AID 1095).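 Further: score merges 667 nm feature fluorescence with signal to noise over triplicate slides.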 The note with it: 635 nm fluorescence, higher = more signal.
The target in experiment [19] is Neurogenic locus notch homolog protein 3 (Homo sapiens) (UniProt Q9UM47). In words: small molecules binding NOTCH3 protein – biochemical, 635/667 nm fluorescence, primary screen (AID 1096). The note with it: small-molecule microarray, 635 nm fluorescence, higher = more signal.
A short description of experiment [20]: probe aEGFR binding to arrayed compounds – biochemical, biotinylated probe, 635/667 nm fluorescence, primary screen (AID 1097).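 Further: probe is a biotinylated anti-EGFR antibody binding compounds printed on slides; score combines fluorescence near 667 nm and signal to noise of each spot.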 To be noted: small-molecule microarray, higher = more signal.

Sequence of Neurogenic locus notch homolog protein 3 (Homo sapiens) (Q9UM47 whole entry, looked up): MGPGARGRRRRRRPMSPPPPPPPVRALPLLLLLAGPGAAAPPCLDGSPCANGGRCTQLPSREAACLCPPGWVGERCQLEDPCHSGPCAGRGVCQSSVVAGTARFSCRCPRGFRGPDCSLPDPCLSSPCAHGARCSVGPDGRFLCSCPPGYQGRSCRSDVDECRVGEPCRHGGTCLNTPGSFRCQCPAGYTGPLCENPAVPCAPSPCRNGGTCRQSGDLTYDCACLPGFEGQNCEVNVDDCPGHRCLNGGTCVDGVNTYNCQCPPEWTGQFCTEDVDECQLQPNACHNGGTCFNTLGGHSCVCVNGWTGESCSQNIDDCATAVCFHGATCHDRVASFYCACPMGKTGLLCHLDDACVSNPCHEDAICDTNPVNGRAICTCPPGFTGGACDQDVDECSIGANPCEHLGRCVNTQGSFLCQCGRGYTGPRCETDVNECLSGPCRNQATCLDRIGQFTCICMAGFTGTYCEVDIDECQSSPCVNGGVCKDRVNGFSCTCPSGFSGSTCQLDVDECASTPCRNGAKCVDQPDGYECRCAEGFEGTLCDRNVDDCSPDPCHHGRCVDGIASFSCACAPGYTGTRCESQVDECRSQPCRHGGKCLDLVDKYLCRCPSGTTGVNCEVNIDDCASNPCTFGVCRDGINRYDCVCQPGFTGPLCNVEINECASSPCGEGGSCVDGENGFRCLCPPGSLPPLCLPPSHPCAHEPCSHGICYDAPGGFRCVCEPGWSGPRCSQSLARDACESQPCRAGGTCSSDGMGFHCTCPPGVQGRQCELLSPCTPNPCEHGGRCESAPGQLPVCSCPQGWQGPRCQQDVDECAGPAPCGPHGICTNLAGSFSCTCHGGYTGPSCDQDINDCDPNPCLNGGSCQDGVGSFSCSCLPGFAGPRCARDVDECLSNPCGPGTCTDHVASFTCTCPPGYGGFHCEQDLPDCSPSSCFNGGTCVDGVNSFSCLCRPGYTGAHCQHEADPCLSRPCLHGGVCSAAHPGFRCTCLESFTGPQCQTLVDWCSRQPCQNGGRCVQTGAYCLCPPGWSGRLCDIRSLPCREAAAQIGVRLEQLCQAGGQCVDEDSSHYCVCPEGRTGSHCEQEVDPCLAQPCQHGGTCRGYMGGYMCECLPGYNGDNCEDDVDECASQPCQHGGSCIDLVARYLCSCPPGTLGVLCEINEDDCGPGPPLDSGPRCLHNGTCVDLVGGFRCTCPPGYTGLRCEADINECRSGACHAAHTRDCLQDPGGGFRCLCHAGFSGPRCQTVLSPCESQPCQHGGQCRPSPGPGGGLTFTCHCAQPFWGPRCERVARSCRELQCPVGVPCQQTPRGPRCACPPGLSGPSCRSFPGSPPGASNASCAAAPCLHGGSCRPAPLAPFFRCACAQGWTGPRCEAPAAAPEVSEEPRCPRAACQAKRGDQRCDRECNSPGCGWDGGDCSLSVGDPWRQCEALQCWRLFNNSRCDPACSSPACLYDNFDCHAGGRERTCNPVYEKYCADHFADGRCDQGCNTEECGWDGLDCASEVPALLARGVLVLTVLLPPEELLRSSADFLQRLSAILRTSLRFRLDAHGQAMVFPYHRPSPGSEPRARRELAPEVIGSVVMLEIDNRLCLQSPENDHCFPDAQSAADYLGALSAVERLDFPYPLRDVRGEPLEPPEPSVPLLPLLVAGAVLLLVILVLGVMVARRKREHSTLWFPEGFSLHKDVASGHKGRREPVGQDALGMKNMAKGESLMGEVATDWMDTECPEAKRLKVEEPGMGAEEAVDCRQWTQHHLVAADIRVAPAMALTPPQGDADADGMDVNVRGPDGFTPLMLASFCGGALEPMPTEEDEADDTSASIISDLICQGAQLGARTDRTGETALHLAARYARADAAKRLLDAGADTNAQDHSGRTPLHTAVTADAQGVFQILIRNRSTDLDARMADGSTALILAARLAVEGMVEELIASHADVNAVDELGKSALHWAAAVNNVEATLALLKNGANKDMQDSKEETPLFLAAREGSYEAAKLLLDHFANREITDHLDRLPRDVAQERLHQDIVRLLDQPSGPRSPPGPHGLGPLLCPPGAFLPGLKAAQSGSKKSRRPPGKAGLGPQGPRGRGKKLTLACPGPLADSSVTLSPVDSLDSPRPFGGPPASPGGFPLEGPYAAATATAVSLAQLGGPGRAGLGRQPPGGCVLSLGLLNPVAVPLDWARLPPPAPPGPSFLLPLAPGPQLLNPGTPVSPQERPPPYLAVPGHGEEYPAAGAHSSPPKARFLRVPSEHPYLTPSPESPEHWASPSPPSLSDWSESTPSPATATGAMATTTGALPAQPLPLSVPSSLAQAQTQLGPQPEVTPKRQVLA
Sequence of Neurogenic locus notch homolog protein 2 (Homo sapiens) (Q04721 whole entry, looked up, canonical isoform): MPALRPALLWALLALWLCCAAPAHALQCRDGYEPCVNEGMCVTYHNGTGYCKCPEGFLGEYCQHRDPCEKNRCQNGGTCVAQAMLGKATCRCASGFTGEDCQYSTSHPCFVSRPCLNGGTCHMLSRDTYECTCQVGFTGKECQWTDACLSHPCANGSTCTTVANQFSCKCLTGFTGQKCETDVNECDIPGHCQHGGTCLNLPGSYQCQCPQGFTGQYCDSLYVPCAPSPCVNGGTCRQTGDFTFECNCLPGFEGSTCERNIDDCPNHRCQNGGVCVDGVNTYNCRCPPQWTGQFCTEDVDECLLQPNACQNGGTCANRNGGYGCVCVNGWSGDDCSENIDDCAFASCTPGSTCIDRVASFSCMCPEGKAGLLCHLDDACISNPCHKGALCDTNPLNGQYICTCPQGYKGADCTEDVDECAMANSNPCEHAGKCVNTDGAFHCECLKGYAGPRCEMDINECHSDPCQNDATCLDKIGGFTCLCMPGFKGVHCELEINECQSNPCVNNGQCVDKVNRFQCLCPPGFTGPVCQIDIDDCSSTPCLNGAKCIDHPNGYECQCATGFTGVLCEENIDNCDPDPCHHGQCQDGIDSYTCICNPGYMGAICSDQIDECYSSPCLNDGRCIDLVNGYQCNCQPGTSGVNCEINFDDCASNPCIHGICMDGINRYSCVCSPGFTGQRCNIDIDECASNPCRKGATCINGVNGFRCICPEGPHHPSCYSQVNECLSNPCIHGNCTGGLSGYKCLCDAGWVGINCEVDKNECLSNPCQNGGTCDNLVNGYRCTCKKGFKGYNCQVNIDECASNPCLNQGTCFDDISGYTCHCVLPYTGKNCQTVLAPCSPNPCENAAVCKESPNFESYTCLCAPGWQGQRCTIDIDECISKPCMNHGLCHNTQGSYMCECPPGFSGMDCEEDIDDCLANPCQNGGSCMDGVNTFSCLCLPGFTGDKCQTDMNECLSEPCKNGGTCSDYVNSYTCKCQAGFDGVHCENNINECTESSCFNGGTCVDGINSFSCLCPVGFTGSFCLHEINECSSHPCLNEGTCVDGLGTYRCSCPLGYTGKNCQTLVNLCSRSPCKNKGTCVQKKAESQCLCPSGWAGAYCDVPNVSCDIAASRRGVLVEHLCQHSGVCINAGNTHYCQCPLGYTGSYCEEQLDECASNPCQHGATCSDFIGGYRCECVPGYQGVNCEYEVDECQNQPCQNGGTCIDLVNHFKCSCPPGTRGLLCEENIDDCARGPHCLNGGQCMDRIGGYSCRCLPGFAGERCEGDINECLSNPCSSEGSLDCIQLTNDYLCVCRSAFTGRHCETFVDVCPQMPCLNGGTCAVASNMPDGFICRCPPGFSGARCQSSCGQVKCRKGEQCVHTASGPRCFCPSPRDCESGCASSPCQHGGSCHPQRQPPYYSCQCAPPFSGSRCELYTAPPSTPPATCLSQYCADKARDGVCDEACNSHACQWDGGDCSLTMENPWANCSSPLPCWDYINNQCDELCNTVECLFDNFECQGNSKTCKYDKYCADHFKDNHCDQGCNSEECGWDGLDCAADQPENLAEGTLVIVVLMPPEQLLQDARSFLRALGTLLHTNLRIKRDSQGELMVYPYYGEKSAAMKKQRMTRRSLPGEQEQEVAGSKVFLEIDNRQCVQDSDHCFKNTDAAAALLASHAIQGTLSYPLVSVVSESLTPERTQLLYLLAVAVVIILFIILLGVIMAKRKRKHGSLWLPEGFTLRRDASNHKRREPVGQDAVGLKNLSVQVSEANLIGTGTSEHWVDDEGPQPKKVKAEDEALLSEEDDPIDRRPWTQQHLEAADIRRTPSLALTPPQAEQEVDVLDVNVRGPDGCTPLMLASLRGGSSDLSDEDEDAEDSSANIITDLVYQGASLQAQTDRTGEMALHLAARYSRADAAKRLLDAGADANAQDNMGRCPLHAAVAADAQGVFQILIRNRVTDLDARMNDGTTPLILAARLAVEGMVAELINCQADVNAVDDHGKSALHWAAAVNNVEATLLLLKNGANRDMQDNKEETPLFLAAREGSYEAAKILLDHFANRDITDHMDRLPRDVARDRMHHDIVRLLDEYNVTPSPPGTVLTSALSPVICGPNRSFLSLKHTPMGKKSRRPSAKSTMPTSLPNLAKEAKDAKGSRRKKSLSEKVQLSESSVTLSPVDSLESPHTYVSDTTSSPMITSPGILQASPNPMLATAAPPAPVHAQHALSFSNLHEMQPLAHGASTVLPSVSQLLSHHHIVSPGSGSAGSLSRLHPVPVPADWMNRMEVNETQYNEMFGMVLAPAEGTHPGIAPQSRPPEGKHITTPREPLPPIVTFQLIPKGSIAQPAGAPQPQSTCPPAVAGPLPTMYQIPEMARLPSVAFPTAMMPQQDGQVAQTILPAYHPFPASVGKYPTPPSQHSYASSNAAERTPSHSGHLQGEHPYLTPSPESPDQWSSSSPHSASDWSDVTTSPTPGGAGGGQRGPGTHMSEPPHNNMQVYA

Take `COC(=O)C1=CCC(c2cccc(Cl)c2)O1` (stereo not given): the composite z-score in experiment [1] was 0.005; in experiment [2], -0.0992; in experiment [3], -0.0901; in [4], 0.0994; in experiment [5], -0.104; in experiment [6], 1.25. The composite z-score in experiment [7] is 0.584; in experiment [9], -0.0195; in experiment [10] it was 0.0749; in [11], 0.0357; in [15] it was 1.82; in experiment [17] it was -0.043. Further, the composite z-score in [18] is -0.485; in experiment [19], -0.223; in experiment [20], -0.106. For the same compound, the z-score in experiment [8] is -0.912 (inactive); in experiment [12] it was -1.6 (inactive); in experiment [13], -1.54 (inactive); in experiment [14], 4.34 (inactive); in experiment [16] it was -0.215 (inactive).
In the case of `O=C1[C@H]2[C@H]3[C@H](O)[C@H](O)CC(=NOCc4ccccc4)[C@H]3CC[C@H]2C(=O)N1c1ccc(F)cc1F`, the composite z-score in experiment [1] was -0.426; in experiment [2], -0.0076; in experiment [3] it was -0.0561; in experiment [4] it was 0.0471; in [5] it was -0.0497; in [6], 0.757. In addition, the composite z-score in experiment [7] is 0.106; in experiment [9], -0.314; in experiment [10], -0.214; in [11], -0.129; in experiment [15], -0.089; in experiment [17], -0.373. Moreover, the figures for the composite z-score in [18], in experiment [19] and in experiment [20] were -0.153, -0.367 and -0.0936, respectively. Besides, the z-score in [8] was 0.131 (inactive); in experiment [12], -1.3 (inactive); in experiment [13], -0.128 (inactive); in experiment [14], -0.982 (inactive); in experiment [16], 0.358 (inactive).
For `CC(C)N1CC=CC23O[C@@H]4C=CCCOC(=O)C4[C@H]2C(=O)N(CCCCCCO)[C@@H]3C1=O` (stereo not given in full), the composite z-score in [1] was 0.487; in [2] it was -1.93; in [3] it was -0.141; in experiment [4] it was -0.671; in experiment [5], -1.17; in [6] it was 1.2. For the same compound, the composite z-score in experiment [7] was 0.896; in experiment [9], -0.357; in experiment [10] it was -0.236; in [11], 0.613; in experiment [15] it was 1.94; in [17], -0.233. Also, the values for the composite z-score in [18], in experiment [19] and in experiment [20] were -0.984, -0.0917 and -0.297, respectively. Besides, the z-score in [8] is -0.121 (inactive); in experiment [12] it was 0.653 (inactive); in experiment [13], 0.159 (inactive); in [14], 0.121 (inactive); in experiment [16] it was -0.0822 (inactive).
For the compound `C[N+](C)(C)CCCCCCNC(=O)[C@@H]1C[C@@H]2C(=O)N3CCC[C@H]3C(=O)N2[C@@H]1c1cccc(OCCO)c1`, the composite z-score was -0.0041 in [1]; 0.669 in experiment [2]; -0.169 in experiment [3]; -0.239 in experiment [4]; -0.337 in [5]; 0.747 in experiment [6]. For the same compound, the composite z-score in [7] is 1.35; in experiment [9] it was -0.128; in experiment [10], -0.48; in [11] it was 1.44; in experiment [15], 3.14; in experiment [17], -0.0898. In addition, the composite z-score in experiment [18] is 1.88; in experiment [19], 0.245; in [20], -0.0967. Also, the z-score in [8] was 5.01 (inactive); in [12], -1.6 (inactive); in experiment [13], -0.0376 (inactive); in experiment [14], -1.06 (inactive); in experiment [16], 0.784 (inactive).
Consider `CC(C)CON=C1[C@H]2CCn3c(=O)n(-c4ccccc4)c(=O)n3[C@H]2[C@H](O)[C@@H]2O[C@H]12`, for which the composite z-score is -0.358 in experiment [1]; -0.0519 in [2]; -0.102 in experiment [3]; 0.325 in experiment [4]; 0.532 in experiment [5]; -0.0371 in experiment [6]. Moreover, the composite z-score in experiment [7] was 0.323; in [9], 0.204; in experiment [10], -0.069; in experiment [11] it was -0.317; in experiment [15] it was -0.381; in experiment [17] it was -0.149. The composite z-score in experiment [18] was 0.302; in experiment [19], 0.837; in [20] it was -0.228. The z-score in experiment [8] was -0.217 (inactive); in experiment [12] it was -0.476 (inactive); in experiment [13] it was 0.0606 (inactive); in experiment [14] it was -0.369 (inactive); in experiment [16], 0.343 (inactive).
